Reference: PubChem BioAssay (NCATS)
Inconclusive results are not listed. Unmarked numbers belong to inactive results. The call rests on the fitted dose curve; in most records, active means well fitted curve in the direction sought with a large enough effect; inconclusive means small, poorly fitted or top-dose-only effect, or another doubt; inactive means no such curve, though single readings can be large or run the other way.

Biological target: Protein phosphatase 1D (Homo sapiens) (UniProt O15297)
Assay: Rhodamine-PBP qHTS Assay for Modulators of WT P53-Induced Phosphatase 1 (WIP1) (AID 1347425)
Details: recombinant WIP1, Rhodamine-PBP phosphate fluorescence, real-time; series mostly up to 57.5 µM; activity change, negative = inhibition: at the top concentration
Excerpt: Assay Provider (PI): Nathan Coussens Ph.D.
National Center for Advancing Translational Sciences (NCATS), Rockville, MD
National Institute of Health (NIH), Bethesda, Maryland
WT P53-Induced Phosphatase 1 (WIP1) is a member of the magnesium-dependent serine/threonine protein phosphatase (PPM) family and is induced by P53 in response to DNA damage. In several human cancers, the WIP1 protein is overexpressed, which is generally associated with a worse prognosis. Although WIP1 is an attractive therapeutic target, no potent, selective, and bioactive small-molecule modulator with favorable pharmacokinetics has been reported. Phosphatase enzymes are among the most challenging targets for small molecules because of the difficulty of achieving both modulator selectivity and bioavailability. Another major obstacle has been the availability of robust and physiologically relevant phosphatase assays that are suitable for high-throughput screening.
Here, we describe two orthogonal biochemical WIP1 activity assays that utilize phosphopeptides from native WIP1 substrates. We optimized a RapidFire MS assay to quantify the enzymatically dephosphorylated peptide reaction product in a 384-well format. Additionally, a redshifted Rhodamine-PBP fluorescence assay was optimized in a 1,536-well format to enable real-time WIP1 activity measurements through the detection of the orthogonal reaction product, Pi. We validated these two optimized assays by quantitative high-throughput screening against the National Center for Advancing Translational Sciences (NCATS) Pharmaceutical Collection and used secondary assays to confirm and evaluate inhibitors identified in the primary screen.
SEQUENCE No. (e.g., 1, 2, 3, etc.); […] (e.g., Cells, Incubation, Reagent, etc.); VALUE; DESCRIPTION
1; Reagent; 3 uL; WIP1 (6.7 nM), Rh-PBP (13.3 uM), columns 1-48
3; Library Compounds; 23 nL; NCATS Pharmaceutical Collection, column 5-48
4; Control Compounds; DMSO in column 2, GSK2830371 (57.5 uM, final) in 3-fold serial dilutions in column 3, GSK2830371 (1.15 uM, final) in column 4
5; Time; 1 hr; incubation
6; Detection; fluorescence (f0); ViewLux, excitation filter = 525 nm, emission filter = 598 nm
7; Reagent; 1 uL; VEPP-pS-QETFS (40 uM), columns 2-48
8; Detection; fluorescence (f1); ViewLux, excitation filter = 525 nm, emission filter = 598 nm
NOTES (numbers refer to sequence above)
1 & 2; Black medium binding Greiner 1536-well plates (# 789176-F); assay buffer: 50 mM Tris-HCl pH 7.5, 30 mM MgCl2, 1mM TCEP, 0.1 mM EGTA, 75 ug/mL BSA; dispensed with a BioRaptr liquid handler (Beckman Coulter).
3 & 4; Kalypsys pintool (equipped with 1536 pinhead, Wako USA) transfer. Tip wash sequence: DMSO, methanol, 3 sec vacuum dry.
5; Room temperature incubation.
7; VEPPL-pS-QETFS in assay buffer dispensed with a BioRaptr; final reaction conditions: 5 nM WIP1, 10 uM VEPPL-pS-QETFS, 10 uM Rh-PBP, 50 mM Tris-HCl pH 7.5, 30 mM MgCl2, 1 mM TCEP, 0.1 mM EGTA, 75 ug/mL BSA.
8; Measurement taken at 1 min intervals for 11 min. Delta readout = f1 - f0.

Sequence of Protein phosphatase 1D (Homo sapiens) (O15297 whole entry, looked up): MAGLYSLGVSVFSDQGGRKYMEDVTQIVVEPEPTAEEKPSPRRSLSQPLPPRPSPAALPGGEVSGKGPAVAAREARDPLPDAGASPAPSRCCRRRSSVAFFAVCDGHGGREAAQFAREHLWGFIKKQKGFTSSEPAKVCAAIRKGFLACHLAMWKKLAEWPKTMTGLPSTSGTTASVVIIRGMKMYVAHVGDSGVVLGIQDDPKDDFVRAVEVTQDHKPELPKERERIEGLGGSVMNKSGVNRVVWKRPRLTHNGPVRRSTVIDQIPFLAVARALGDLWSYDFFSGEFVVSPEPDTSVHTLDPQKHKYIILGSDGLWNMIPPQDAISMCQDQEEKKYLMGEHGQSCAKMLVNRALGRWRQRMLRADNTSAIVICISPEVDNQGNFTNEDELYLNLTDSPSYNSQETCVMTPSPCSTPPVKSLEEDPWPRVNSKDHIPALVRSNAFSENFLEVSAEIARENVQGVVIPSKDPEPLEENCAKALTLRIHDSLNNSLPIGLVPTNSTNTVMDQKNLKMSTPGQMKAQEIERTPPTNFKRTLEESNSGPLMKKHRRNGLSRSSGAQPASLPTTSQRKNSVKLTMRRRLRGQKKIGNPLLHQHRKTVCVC

SMILES | activity change, negative = inhibition [%]
CC(=O)NCCCCCC(=O)O | -1
CCCCN1C[C@H](O)[C@@H](O)[C@H](O)[C@H]1CO | -11.9
Cc1cccc(C)c1NC(=O)CN1CCCCCC1 | 7.03
Cc1cc(CC(=O)O)c(C)n1-c1ccc(Cl)cc1 | -23.5
CCCCN=C(N)N=C(N)N | 2.91
CN1CCN(CCC(=O)N2c3ccccc3Sc3ccc(C(F)(F)F)cc32)CC1 | 29.3
CCCCc1cc2ccccc2c(OCCN(C)C)n1 | 8.44
NCc1ccccc1Sc1ccccc1CO | -0.682
C=C[C@H]1CN2CC[C@H]1C[C@@H]2[C@@H](O)c1ccnc2ccc(OC)cc12 | 7.11
CN(C)C(=O)Nc1ccc(Cl)c(Cl)c1 | 12.4
CNCCc1ccccn1 | 0.541
CC(=O)OCC1=C(C(=O)O)N2C(=O)[C@@H](NC(=O)CSc3ccncc3)[C@H]2SC1 | -8.08
CCC1Nc2cc(Cl)c(S(N)(=O)=O)cc2S(=O)(=O)N1 (stereo not given) | 7.65
CC(=O)Nc1ncc([N+](=O)[O-])s1 | -19.8
CCNC(=O)/C=C/c1cccc(Br)c1 | 16.1
C[C@]12CCC(=O)C=C1C=C[C@@H]1[C@@H]2CC[C@@]2(C)[C@H]1CC[C@@]21CCC(=O)O1 | 9.15
CC(C(=O)O)c1cccc(Oc2ccccc2)c1 (stereo not given) | -7.86
CCO[C@@H]1O[C@H](C(COCc2ccccc2)OCc2ccccc2)[C@H](OCc2ccccc2)[C@H]1O (stereo not given in full) | 16.8
CCCCC(CC)COC(=O)c1ccc(N(C)C)cc1 (stereo not given) | 17.8
COc1ccc(C(Cl)=C(c2ccc(OC)cc2)c2ccc(OC)cc2)cc1 | 0.695

SMILES | activity change, negative = inhibition [%]
NS(=O)(=O)c1cc(C(=O)O)cc(N2CCCC2)c1Oc1ccccc1 | 1.04
CN(C)CCOC(c1ccc(Cl)cc1)c1ccccn1 (stereo not given) | 2.84
CCCCNc1ccc(C(=O)OCCOCCOCCOCCOCCOCCOCCOCCOCCOC)cc1 | -8.58
OC(C#CCN1CCCC1)(c1ccccc1)c1ccccc1 | 1.4
Cc1ccc(-c2ncc(Cl)cc2-c2ccc(S(C)(=O)=O)cc2)cn1 | 13
CCOC(=O)[C@H](CCc1ccccc1)N[C@@H](C)C(=O)N1[C@H](C(=O)O)C[C@@H]2CCC[C@@H]21 | 1.62
CN1CCN(C2=Nc3cc(F)ccc3Cc3ccccc32)CC1 | -8.36
CC(=O)NC(=O)c1ccccc1O | -1.69
CC(=O)OCC(=O)[C@H]1CC[C@H]2[C@@H]3CCC4=CC(=O)CC[C@]4(C)[C@H]3CC[C@]12C | -1.62
O=C1C(=O)c2ccccc2C(O)=C1C1CCC(c2ccc(Cl)cc2)CC1 (stereo not given) | -2.55
C=C[C@@]1(C)CC(=O)[C@]2(O)[C@@]3(C)[C@@H](O)CCC(C)(C)[C@@H]3[C@H](O)[C@H](OC(C)=O)[C@@]2(C)O1 | 12.7
CCCCCCCC/C=C\CCCCCCCCN | 17.8
CCCCCCCCOc1ccc(C(=O)c2ccccc2)c(O)c1 | 3.84
CCN(CC)CCOC(=O)C1(c2ccccc2)CCCC1 | 9.27
CNCCCCOc1ccccc1Cc1ccccc1 | 25.7
COc1cc(O)c(C(=O)c2ccccc2)cc1S(=O)(=O)O | 2.62
Cc1c(-c2ccccc2)oc2c(C(=O)OCCN3CCCCC3)cccc2c1=O | -12.9
CO[C@]12C[C@@H](COC(=O)c3cncc(Br)c3)CN(C)[C@@H]1Cc1cn(C)c3cccc2c13 | 19.3
CCCCCCCCCCCCCCCCO | 18.5
NCCNC(=O)c1ccc(Cl)cn1 | 16.7
